The nature of assay [1]: A CellTox Green Cytotoxicity Assay to monitor cytotoxicity in HepG2 cells - 24 hour (AID 1224878). Also: nearly all actives have a fitted effect of over 45% in size. Also: potency is read from the fitted curve at half-maximal effect. Summed up: (§1)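 Read-out is fluorescence of a cyanine dye excluded from live cells that stains DNA of dead HepG2 cells, with signal proportional to cytotoxicity. Plates were read at 0, 8, 16, 24, 32 and 40 h after compound addition.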
Assay [2] can be described thus: A CellTox Green Cytotoxicity Assay to monitor cytotoxicity in HepG2 cells - 40 hour (AID 1224879). Also: nearly all actives have a fitted effect of over 40% in size. Also: potency is read from the fitted curve at half-maximal effect. The procedure, abridged:
as §1

Assay [3] in a line: qHTS RealTime-Glo MT Cell Viability Assay in HEK293 cells - 0 hour (AID 1224880). Also: top concentration of the series differs between compounds; nearly all actives have a fitted effect of over 45% in size. The procedure, abridged: (§2)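 Cells were seeded together with NanoLuc luciferase and a prosubstrate that viable cells reduce to a luciferase substrate. After a 5 h incubation at 37 C/5% CO2, compounds were added and luminescence was measured repeatedly during 40 h of treatment.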
A general note: Quantitative high-throughput screening tests each substance at several concentrations.

Assay [4] can be described thus: A CellTox Green Cytotoxicity Assay to monitor cytotoxicity in HEK293 cells - 32 hour (AID 1224881). Also: nearly all actives have a fitted effect of over 40% in size. Also: potency is read from the fitted curve at half-maximal effect. The procedure, abridged:
(§3)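 Nonlytic real-time cytotoxicity: HEK293 + CellTox Green reagent plated, 5 h preincubation, pintool compound addition (23 nL in DMSO), 37 C for 40 h, fluorescence measured at successive time points.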

A short description of assay [5]: A CellTox Green Cytotoxicity Assay to monitor cytotoxicity in HepG2 cells - 0 hour (AID 1224882). Also: nearly all actives have a fitted effect of over 35% in size. Also: potency is read from the fitted curve at half-maximal effect. The procedure, abridged: as §1
A short description of assay [6]: A CellTox Green Cytotoxicity Assay to monitor cytotoxicity in HepG2 cells - 32 hour (AID 1224883). Also: nearly all actives have a fitted effect of over 50% in size. Also: potency is read from the fitted curve at half-maximal effect. Summed up:
as §1

Assay [7] is described as follows: A CellTox Green Cytotoxicity Assay to monitor cytotoxicity in HEK293 cells - 8 hour (AID 1224884). Also: nearly all actives have a fitted effect of over 35% in size. Also: potency is read from the fitted curve at half-maximal effect. Summed up:
as §3

The nature of assay [8]: qHTS RealTime-Glo MT Cell Viability Assay in HepG2 cells - 16 hour (AID 1224885). Also: nearly all actives have a fitted effect of over 50% in size. Summed up: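 Cells + NanoLuc/prosubstrate dispensed (600 cells/well) → 5 h at 37 C/5% CO2 → compounds in DMSO transferred → 40 h incubation at 37 C, luminescence read at 0, 8, 16, 24, 32, 40 h.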
A short description of assay [9]: qHTS RealTime-Glo MT Cell Viability Assay in HEK293 cells - 24 hour (AID 1224886). Also: top concentration of the series differs between compounds; nearly all actives have a fitted effect of over 50% in size. Summed up: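 Tox21 10K qHTS, HEK293, 600 cells/well, RealTime-Glo reagent co-dispensed with cells; 5 h preincubation, compound by pintool, 37 C, luminescence at 0–40 h.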
A short description of assay [10]: qHTS RealTime-Glo MT Cell Viability Assay in HEK293 cells - 8 hour (AID 1224887). Also: top concentration of the series differs between compounds; nearly all actives have a fitted effect of over 50% in size. The procedure, abridged: as §2

Inconclusive results are not listed. Activity calls are given as the source filed them. Calls follow the shape of the dose curve; as a rule, active = well fitted curve in the direction sought with a large enough effect in the repeat runs; inconclusive = weak or mixed curves; inactive = no such curve, though single readings can be large; an effect the other way counts as inactive or inconclusive.

On to `CC(C)=CCC/C(C)=C\C#N`, for which the Potency entry in assay [1], in assay [2], in [3], in assay [4], in assay [5] and in assay [6] was “inactive” in each case. The Potency entry in assay [7] is “inactive”. Also, the compound was called inactive in [8], in [9] and in assay [10].

As for `C[Si](C)(C)O[Si](O)(O)O`, the Potency result in assay [1], in assay [2], in assay [3], in assay [4], in assay [5] and in [6] was “inactive” each time. Moreover, the Potency entry in assay [7] is “inactive”. Besides, the outcome in assay [8], in assay [9] and in assay [10] was inactive.

As for `CCCCCCCCCCCCCC(=O)OCC`, the Potency result in assay [1], in assay [2], in assay [3], in assay [4], in assay [5] and in [6] was “inactive” in each case. The Potency entry in assay [7] was “inactive”. For the same compound, the result in assay [8], in [9] and in assay [10] was inactive.

For `CCCc1ccc(O)c(OC)c1`, the Potency entry in assay [1], in [2], in assay [3], in assay [4], in [5] and in assay [6] was “inactive” in each case. In addition, the Potency result in [7] is “inactive”. The result in [8], in [9] and in assay [10] was inactive.

`C/C=C(\C)C(=O)OC/C=C(\C)CCC=C(C)C`: the Potency result in [1], in assay [2], in assay [3], in [4], in assay [5] and in assay [6] was “inactive” each time. The Potency result in assay [7] was “inactive”. For the same compound, the outcome in assay [8], in [9] and in assay [10] was inactive.

Turning to `CCOCCOCCOC(C)=O`, the Potency entry in assay [1], in [2], in assay [3], in assay [4], in assay [5] and in [6] was “inactive” throughout. In [7], the Potency result is “inactive”. Also, the result in assay [8], in [9] and in [10] was inactive.

Turning to `O=Cc1ccccc1S(=O)(=O)O`, the Potency result in assay [1], in assay [2], in assay [3], in assay [4], in assay [5] and in assay [6] was “inactive” in each case. For the same compound, the Potency entry in [7] is “inactive”. Further, the compound was classed as inactive in assay [8], in assay [9] and in [10].

Regarding `NS(=O)(=O)c1cc2c(cc1C(F)(F)F)NCNS2(=O)=O`, the Potency result in [1], in assay [2], in assay [3], in assay [4], in [5] and in [6] was “inactive” in each case. In addition, the Potency entry in assay [7] was “inactive”. Moreover, the compound was classed as inactive in assay [8], in assay [9] and in [10].

Turning to `O=C(O)COc1ccc2ccccc2c1`, the Potency result in [1], in assay [2], in assay [3], in [4], in assay [5] and in assay [6] was “inactive” in each case. Also, the Potency result in [7] is “inactive”. The call in [8], in assay [9] and in assay [10] was inactive.

As to `COc1ccc2cc(CCC(C)=O)ccc2c1`, the Potency entry in assay [1], in assay [2], in [3], in assay [4], in [5] and in [6] was “inactive” throughout. The Potency result in assay [7] is “inactive”. The outcome in [8], in [9] and in assay [10] was inactive.

In the case of `CCCCCCCCCCCBr`, the Potency result in [1], in [2], in [3], in [4], in [5] and in [6] was “inactive” each time. The Potency entry in assay [7] is “inactive”. Moreover, the outcome in [8], in assay [9] and in [10] was inactive.

Turning to `CCC(C)(C)C`, the Potency result in [1], in assay [2], in assay [3], in [4], in [5] and in [6] was “inactive” throughout. Moreover, the Potency entry in assay [7] was “inactive”. Moreover, the compound was called inactive in assay [8], in assay [9] and in assay [10].

As to `C[C@@H](CN1CC(=O)NC(=O)C1)N1CC(=O)NC(=O)C1`, the Potency entry in assay [1], in [2], in assay [3], in [4], in assay [5] and in assay [6] was “inactive” throughout. Moreover, the Potency entry in [7] is “inactive”. Further, the result in [8], in assay [9] and in [10] was inactive.

With `CNCCc1ccccn1`, the Potency result in [1], in assay [2], in assay [3], in assay [4], in assay [5] and in [6] was “inactive” each time. Further, the Potency result in [7] is “inactive”. Besides, the compound was called inactive in assay [8], in [9] and in assay [10].

As to `Cc1ccc(N)nc1`, the Potency entry in assay [1], in [2], in [3], in [4], in assay [5] and in assay [6] was “inactive” each time. The Potency entry in assay [7] was “inactive”. In addition, the call in assay [8], in assay [9] and in assay [10] was inactive.

Consider `COC(=O)N/N=C/c1c[n+]([O-])c2ccccc2[n+]1[O-]`, for which the Potency in [1] was 23.9 µM (active); in assay [2] it was 23.9 µM (active); in [4], 21.3 µM (active); in assay [5], 23.9 µM (active); in assay [6] it was 23.9 µM (active); in assay [7], 23.9 µM (active). Besides, the Potency result in assay [3] is “inactive”. For the same compound, the outcome in [8], in [9] and in assay [10] was inactive.

Consider `CCCC[O][Al]([O]CCCC)[O]CCCC`, for which the Potency entry in assay [1], in assay [2], in assay [3], in [4], in assay [5] and in assay [6] was “inactive” each time. For the same compound, the Potency result in [7] is “inactive”. In addition, the outcome in assay [8], in assay [9] and in assay [10] was inactive.

In the case of `C=C(C)C(=O)OCCCC`, the Potency entry in [1], in assay [2], in assay [3], in [4], in assay [5] and in [6] was “inactive” in each case. Also, the Potency entry in [7] was “inactive”. In addition, the call in assay [8], in assay [9] and in assay [10] was inactive.

For `Cc1ccc2cccnc2c1`, the Potency entry in assay [1], in [2], in assay [3], in [4], in assay [5] and in assay [6] was “inactive” each time. Besides, in assay [7], the Potency entry was “inactive”. The outcome in assay [8], in [9] and in assay [10] was inactive.

As to `C/C=C(\C)C=O`, the Potency result in [1], in assay [2], in [3], in assay [4], in assay [5] and in assay [6] was “inactive” throughout. Moreover, in [7], the Potency entry is “inactive”. In addition, the call in [8] and in [10] was inactive.

As for `CC(C)(C)c1ccc(C(=O)CCCCl)cc1`, the Potency result in assay [1], in [3], in [4], in assay [5], in assay [6] and in assay [7] was “inactive” each time. For the same compound, the call in assay [8], in assay [9] and in [10] was inactive.

Take `CCCCCCC(=O)c1ccccc1`: the Potency entry in assay [1], in assay [3], in assay [4], in assay [5], in assay [6] and in [7] was “inactive” each time. Moreover, the compound was classed as inactive in assay [8], in assay [9] and in assay [10].

For the compound `NNC(=O)OCc1ccccc1`, the Potency result in assay [1], in assay [2], in assay [4], in assay [5], in [6] and in assay [7] was “inactive” throughout. In addition, the result in assay [8], in assay [9] and in assay [10] was inactive.

With `CCCCCCCOC(C)=O`, the Potency result in assay [1], in assay [2], in assay [3], in assay [4], in [5] and in assay [6] was “inactive” throughout. The compound was classed as inactive in [8] and in assay [10].

As to `CCOC(=O)c1ccc(N(C)C)cc1`, the Potency result in assay [1], in [2], in assay [3], in [4], in assay [5] and in assay [6] was “inactive” each time. Further, in assay [7], the Potency result is “inactive”. In addition, the outcome in assay [8] and in assay [10] was inactive.

These data come from PubChem BioAssay (Tox21).
